Source: PubChem
PGE2 EP2 inh: inhibitors of human EP2 prostaglandin E2 receptor | P43116 | AID 1422 | 260,000 compounds, 0.52% hits | inhibition, % at 25 µM | C6 glioma cells expressing human EP2, cAMP TR-FRET; cells stimulated with saturating PGE2;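 active = percent inhibition above 40 after rounding to a whole number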;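 also: rat C6 glioma host cells with rolipram phosphodiesterase inhibitor present; the protocol text gives 20 µM as final concentration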
Target sequence (P43116 whole entry, looked up): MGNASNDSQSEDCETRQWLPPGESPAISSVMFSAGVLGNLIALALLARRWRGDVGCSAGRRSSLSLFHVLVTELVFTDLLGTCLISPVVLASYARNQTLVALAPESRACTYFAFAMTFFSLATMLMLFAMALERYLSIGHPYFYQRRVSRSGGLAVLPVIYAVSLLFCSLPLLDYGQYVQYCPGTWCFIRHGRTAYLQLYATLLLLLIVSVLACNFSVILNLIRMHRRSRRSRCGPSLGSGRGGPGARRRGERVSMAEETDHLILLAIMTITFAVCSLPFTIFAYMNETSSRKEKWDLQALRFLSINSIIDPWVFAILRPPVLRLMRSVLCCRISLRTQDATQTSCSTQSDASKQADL
S1P3 antag: blocks the human S1P3 receptor; CHO S1P3 NFAT-BLA reporter, FRET fluorescence, antagonist mode; 170,000 compounds, 0.27% hits; inhibition, % at 4.98 µM; AID 485; Q99500;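 active = inhibition above the plate cutoff, the mean inhibition of test wells on that plate plus 3 SD, cut at about 28% in these data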;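 also: cells challenged with S1P at its EC80 of 0.8 µM; blue over green emission ratio from cleaved BLA substrate after 4 h stimulation; 0% = S1P-stimulated wells and 100% = unstimulated DMSO-only wells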
Target sequence (Q99500 whole entry, looked up): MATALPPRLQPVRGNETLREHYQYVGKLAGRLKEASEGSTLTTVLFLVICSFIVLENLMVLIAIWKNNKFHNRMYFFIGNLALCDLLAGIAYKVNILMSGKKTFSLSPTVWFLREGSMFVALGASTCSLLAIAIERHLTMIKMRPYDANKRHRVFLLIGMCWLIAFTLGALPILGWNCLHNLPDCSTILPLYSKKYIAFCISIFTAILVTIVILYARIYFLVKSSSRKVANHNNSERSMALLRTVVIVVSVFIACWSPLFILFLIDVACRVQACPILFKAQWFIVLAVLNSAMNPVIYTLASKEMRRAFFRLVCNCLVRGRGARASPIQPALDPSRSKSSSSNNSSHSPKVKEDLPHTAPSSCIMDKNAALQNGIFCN
EP2 modulator: modulators of human EP2 prostaglandin E2 receptor; 260,000 compounds, 0.83% hits; induction, % at 25 µM; EP2-expressing cells, cAMP HTRF FRET, PGE2 co-stimulation; P43116;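 active = compounds whose cAMP rise, as percent of the full-agonist control response, exceeds 60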;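 also: rat C6 glioma line stably carrying human EP2 under a CMV promoter; the protocol text gives 20 µM as final concentration; 100% = response of wells given 1 µM PGE2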
KCC2 mod: modulators of human KCC2 chloride dependent transport; KCC2 cells, thallium flux FluoZin-2 fluorescence; B-score of Tl+ flux slope (higher = more flux/activation; lower = inhibition) at 10 µM; 190,000 compounds, 2.2% hits;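 active = thallium flux slope and its plate-corrected score both differing from the plate sample mean at a set confidence after two filtering rounds, in either direction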;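 also: slope of fluorescence scaled to starting intensity during 10 to 20 s after thallium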
KCC2 sec1: confirmation of human KCC2 transport modulators; shares compounds with KCC2 mod; HEK293-KCC2, thallium flux, FluoZin2 fluorescence; stronger effect = higher value; normalised thallium flux (F/F0 slope) at 10 µM; 3,700 compounds, 15% hits;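 active = thallium flux slope above the same plate's solvent-only control mean plus 3 SD; inconclusive = the two replicate wells disagree; inactive = no significant difference from solvent-only control wells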
KCC2 bumet counter: thallium flux persisting under bumetanide in KCC2 cells, counter-screen secondary assay | HEK293-KCC2 + bumetanide/ouabain, thallium flux FluoZin2; stronger effect = higher value | normalized thallium flux at 10 µM | shares compounds with KCC2 mod | 3,700 compounds, 49% hits | AID 1714;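 active = thallium entry rate above the same plate's blocked-transporter control wells by more than 3 SD; inconclusive = the two repeat wells disagree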;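 also: raw slope of fluorescence over initial fluorescence between 10 and 20 s after thallium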
KCC2 sec2: KCC2 (human) modulation, second secondary assay | shares compounds with KCC2 mod | HEK293-KCC2, thallium flux FluoZin2 fluorescence; actives lie on both sides; F/F0 rise rate, 10–20 s post-thallium | normalized thallium flux at 10 µM | 3,700 compounds, 23% hits | AID 1715;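 active = thallium flux slope more than 3 SD above or below the plate's solvent-only control mean, mostly below; inconclusive = the two repeat wells disagreed; inactive = no significant shift from solvent-only controls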;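 also: raw slope with 0.1% DMSO as baseline and bumetanide as block control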
HEK counter1: acts in parental HEK cells, KCC2 counter-screen | HEK293 parental cells, thallium flux FluoZin2, ouabain; baseline-ratio fluorescence slope, 10–20 s after thallium | shares compounds with KCC2 mod | 3,700 compounds, 46% hits | AID 1716 | thallium flux rate (normalised fluorescence) at 10 µM;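 active = thallium flux rate significantly above the same plate's solvent-only control wells, beyond their mean plus 3 SD; inconclusive = the two replicate wells gave conflicting results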
KCC2 retest ouab: KCC2 (human) modulation, ouabain retest. shares compounds with KCC2 mod. HEK293-KCC2, thallium flux FluoZin2 fluorescence; bidirectional: low = inhibitor, high = activator. raw Tl+ flux slope (below DMSO = inhibition, above = activation) at 10 µM. 3,700 compounds, 48% hits;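 active = thallium flux slope beyond 3 SD from same-plate DMSO control mean in most replicates, usually higher, sometimes lower; inconclusive = repeat tests gave conflicting results; inactive = no significant difference from controls in most replicates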;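 also: slope of initial-normalized fluorescence between seconds 10 and 20 after thallium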
HEK293 Tl flux2: parental HEK flux effect, counter-screen 2 | shares compounds with KCC2 mod | HEK293 parental, thallium flux FluoZin-2 fluorescence slope | thallium flux slope at 10 µM | 3,700 compounds, 33% hits | AID 1718;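 active = thallium flux slope above the same plate's solvent-control mean plus 3 SD in both duplicate wells; inconclusive = duplicate wells that disagreed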;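 also: run without ouabain in cells lacking the KCC2 cotransporter; slope of fluorescence scaled to its starting value between 10 and 20 s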
The depositor's hits bear a star; ? = inconclusive; / = not tested or not shown. This is a sample that favours compounds with a hit; in the whole collection about 3.1% have one here.

SMILES	PGE2 EP2 inh	S1P3 antag	EP2 modulator	KCC2 mod	KCC2 sec1	KCC2 bumet counter	KCC2 sec2	HEK counter1	KCC2 retest ouab	HEK293 Tl flux2
CCOC(=O)CSc1nnc(-c2cccs2)o1	9	/	9	/	/	/	/	/	/	/
CC(C#N)Sc1ncnc2sc3c(c12)CCC3 (configuration not stated)	4	3	40	4.2*	?	0.032*	0.033	0.017*	0.022	0.013*
Cc1cccc(N2C(=O)CS/C2=N\NC(=O)c2ccc(Br)cc2)c1C	3	/	28	7.9*	0.006	0.035*	0.036	0.023*	0.034*	0.024*
Cc1ccc(C)c(NC(=S)N/N=C2/CCCCc3ccccc32)c1	4	8	53	9.6*	0.0064	0.036*	0.047*	0.037*	0.038*	0.038*
Cc1cccnc1CN1CCN(C(=O)c2cc(COc3ccc4ncccc4c3)on2)CC1	4	27	-26	/	0.0085	0.0066	?	0.0075	0.017*	0.01
CCN(CC)CCCn1c(=S)[nH]c2ncccc2c1=O	6	/	3	1.2	/	/	/	/	/	/
O=C(CN1CCC(O)(c2ccccn2)CC1)NCc1ccc2c(c1)OCO2	/	/	-160	/	/	/	/	/	/	/
CCSc1nc(=S)cc(C)[nH]1	7	-5	2	46*	0.027*	0.052*	?	0.034*	0.043*	0.018*
O=C(/C=C/c1ccc(F)cc1)NC(=S)NC1CCCCC1	5	-1	-48	1.3	/	/	/	/	/	/
COCCn1nnnc1C(CC(C)C)N1CCN(C(=O)c2ccco2)CC1 (configuration not stated)	9	-12	31	7.5*	0.0064	0.0046	0.032	0.0085	0.019	0.0099
Cc1cc(C)nc(NS(=O)(=O)c2ccc(Nc3nc(-c4ccccc4)cs3)cc2)n1	26	/	-77	/	/	/	/	/	/	/
Cn1c(CSc2nc3ccccc3s2)n[nH]c1=S	14	-53	2	/	?	0.0059	?	0.0071	0.011*	?
O=C(N/N=C/c1ccc(-c2cccc(C(F)(F)F)c2)o1)c1ccccc1O	9	-33	-4	4.8*	0.0069	0.029*	0.033	0.016*	?	0.019*
Cc1sc(NC(=O)CSC2=NCCS2)nc1-c1ccccc1	13	/	-14	/	0.0078	0.0041	0.033	0.0039	0.019	0.011
NC(=O)c1sc(-c2ccsc2)cc1NS(=O)(=O)c1ccc(C(F)(F)F)cc1	3	-21	-70	-5.4*	0.0074	0.0061	0.03	0.0069	0.012*	0.011
O=C(NC(=S)Nc1ccccn1)c1cncc(Br)c1	5	13	-21	6.2*	0.0073	0.017*	0.033	0.015*	?	0.014*
O=C(NC(=S)Nc1ccc2c(c1)OCCO2)c1cccc(Br)c1	3	-9	-95	37*	0.0063	0.042*	0.043*	0.046*	0.034*	0.028*
Cc1cc(-c2n[nH]c(=S)n2/N=C/C(Cl)=C/c2ccccc2)n[nH]1	9	2	11	4.9*	0.0093	0.013*	0.037	?	0.02	0.011
O=c1[nH]c2cc(Cl)ccc2n1-c1ccccc1	10	-7	-2	-1.4	/	/	/	/	/	/
O=C1Nc2nc(=O)nc3[nH]c(=O)nc(n23)N1	8	/	18	/	/	/	/	/	/	/
COc1ccc(Nc2nc(=O)c3cccnc3s2)cc1	7	/	11	/	/	/	/	/	/	/
O=c1c(-c2cccc([N+](=O)[O-])c2)[n+]([O-])c2ccccc2n1O	5	-5	25	-0.48	/	/	/	/	/	/
C=CCn1c(Sc2nncn2C)nc2c1c(=O)[nH]c(=O)n2C	7	-7	-12	/	?	0.0068	0.028	0.0067	0.021	0.0098
CC(C)(C)NC(=O)C(=O)NNC(=O)c1cccc(F)c1	2	-5	-6	21*	0.006	0.025*	0.038*	0.024*	0.032*	0.026*
CCC(C)Nc1nc(-c2cccnc2)nc2ccccc12 (configuration not stated)	7	/	20	/	/	/	/	/	/	/
SMILES	PGE2 EP2 inh	S1P3 antag	EP2 modulator	KCC2 mod	KCC2 sec1	KCC2 bumet counter	KCC2 sec2	HEK counter1	KCC2 retest ouab	HEK293 Tl flux2
COc1ccc(C(=O)C2CCCN(C(=O)c3noc4c3CCCC4)C2)c(C)c1 (configuration not stated)	6	-7	-56	/	0.0064	0.004	0.028	?	0.017	0.01
Cc1cc(-c2cncnc2C2CCN(C(=O)c3ccc4ncccc4c3)CC2)on1	/	/	-28	/	/	/	/	/	/	/
CCOC(=O)C1=C(CN2CCCCC2)NC(=O)NC1c1cc(C)ccc1C (configuration not stated)	5	/	-19	/	0.0056	0.0043	0.031	0.0073	0.019	0.01
CCCNc1nc(NCCO)nc(OC)n1	12	/	24	/	/	/	/	/	/	/
CCOc1ccc(CN(Cc2ccco2)C(=O)c2cc3ccccc3oc2=O)cc1	24	/	-56	/	/	/	/	/	/	/
COc1ccc(-n2c(C)cc(C(=O)CSc3nnc(-c4ccoc4C)n3C)c2C)cc1	6	-16	-10	/	0.0072	0.0064	0.033	?	0.02	0.01
CC1(C)Oc2ccc(C(=O)NC3CCCCC3)cc2N(CC(=O)Nc2ccccc2Cl)C1=O	10	/	-21	/	/	/	/	/	/	/
O=C(c1ccc(-c2ccccc2)cc1)C1CCCN(Cc2ccncc2)C1 (configuration not stated)	8	20	-46	-4.1*	0.0069	0.0049	0.025*	0.0079	?	0.011
CCCN(CC1CC1)C(=S)NC(=O)c1ccc(S(=O)(=O)N2CCOCC2)cc1	9	-12	4	5.6*	0.018	0.019*	0.033	0.017*	0.024*	0.018*
COc1cccc2[nH]c3c(N4CCc5ccccc5C4)ncnc3c12	11	11	-12	0.41	/	/	/	/	/	/
COc1ccc(-c2n[nH]c(=S)n2C2CCCCC2)cc1	-1	15	4	2.6	/	/	/	/	/	/
CN(C)S(=O)(=O)c1cccc(NC(=S)NN=C(Cc2ccccc2)Cc2ccccc2)c1	8	-1	4	5.9*	0.0069	0.0099*	0.034	0.014*	0.023	0.016*
Cc1cccc(N(C(=O)CCC(=O)Nc2ccccn2)C(C(=O)NC(C)C)c2ccc(O)cc2)c1 (configuration not stated)	6	-13	6	-3.5*	0.0059	0.0047	0.029	0.0078	0.019	0.012
Cn1ccnc1C1(O)COC2(CCN(C(=O)c3ccc(OC4CSC4)cc3)CC2)C1 (configuration not stated)	/	/	-17	/	/	/	/	/	/	/
CSc1ccccc1NC(=O)c1cc(C(C)C)on1	4	/	-4	/	0.0081	0.0042	0.028	0.0073	0.017	0.0099
